Test results reported in PubChem BioAssay AID1030 (National Center for Advancing Translational Sciences (NCATS), 2008).
In all, about 220,000 compounds went through this assay and about 16,000 (7.3%) were called active. Roughly 25% stayed inconclusive and do not appear here. Calls follow the shape of the dose curve; as a rule, active = well fitted inhibition curve with a large enough effect (not every such curve was filed as active); inconclusive = small, poorly fitted or top-dose-only effect, or another doubt; inactive = no such curve, though single readings can be large or run the other way. Many of the other results were omitted from the sample, so actives are more common in it than they were.

Each compound was assayed against Aldehyde dehydrogenase 1A1 (Homo sapiens) (UniProt P00352) (assay: qHTS Assay for Inhibitors of Aldehyde Dehydrogenase 1 (ALDH1A1)). Conditions: Purified ALDH1A1, NADH fluorescence, propionaldehyde substrate; series mostly up to 75.3 µM; activity, negative = inhibition: at the top concentration.
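For activity, negative = inhibition in this document: plate controls were no enzyme wells and a reference inhibitor.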
Potency is read from the fitted curve at half-maximal effect.

Sequence of Aldehyde dehydrogenase 1A1 (Homo sapiens) (P00352 whole entry, looked up): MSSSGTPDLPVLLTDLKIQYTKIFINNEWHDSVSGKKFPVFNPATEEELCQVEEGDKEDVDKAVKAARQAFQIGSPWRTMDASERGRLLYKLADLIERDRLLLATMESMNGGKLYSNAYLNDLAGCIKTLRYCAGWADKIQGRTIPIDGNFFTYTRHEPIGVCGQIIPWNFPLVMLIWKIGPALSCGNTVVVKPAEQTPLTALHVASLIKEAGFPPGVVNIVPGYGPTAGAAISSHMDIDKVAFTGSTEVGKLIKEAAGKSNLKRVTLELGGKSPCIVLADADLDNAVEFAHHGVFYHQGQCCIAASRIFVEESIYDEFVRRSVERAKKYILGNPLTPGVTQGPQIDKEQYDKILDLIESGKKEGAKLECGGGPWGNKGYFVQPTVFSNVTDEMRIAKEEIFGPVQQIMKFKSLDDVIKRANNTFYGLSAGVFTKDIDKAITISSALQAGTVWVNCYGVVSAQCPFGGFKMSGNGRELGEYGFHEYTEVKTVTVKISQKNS

Structure (SMILES) | activity, negative = inhibition | Potency
COc1ccc(CCNCC(O)Cn2ccc3ccccc32)cc1OC (stereo unspecified) | 3.09% (inactive) | 
CN(C(=O)CSc1nnc(-c2c[nH]c3ccccc23)o1)C1CCS(=O)(=O)C1 (stereo unspecified) | -2.95% (inactive) | 
COC(=O)C1=C(C)NC2=C(C(=O)c3ccccc32)C1c1ccc(-c2ccc(C(=O)O)cc2)o1 (stereo unspecified) |  | 3.16 µM (active)
O=C(CCc1ccccc1)NNc1ccc(F)cc1 | -1.27% (inactive) | 
CC(=O)Nc1ccc(NC(=S)NC(=O)c2ccc([N+](=O)[O-])c(C)c2)cc1 | 3.84% (inactive) | 
CS(=O)(=O)c1ccc2nc(NC(=O)C3CCCCC3)sc2c1 | -3.17% (inactive) | 
O=C(c1ccc(S(=O)(=O)c2ccccc2)cc1)N1CCCCCC1 | -9.72% (inactive) | 
Cn1c(CO)cnc1SCc1ccccc1 | 16.3% (inactive) | 
O=C(Nc1ccc(N2CCN(C(=O)c3ccccc3)CC2)c(Cl)c1)c1cccnc1 | -12.6% (inactive) | 
CCc1ccc(NC(=O)Cn2nc(C)c([N+](=O)[O-])c2C)cc1 | -3.12% (inactive) | 
COc1ccc(C2CC(c3ccccc3)=NN2C(=O)COC(=O)COc2ccccc2)cc1 (stereo unspecified) | -9.93% (inactive) | 
Cc1cc(C)n(C(=O)c2ccc(S(=O)(=O)N3CCCC3)cc2)n1 | -6.45% (inactive) | 
CC(C)C(O)C1CCN(Cc2nc(Cc3ccccc3Cl)no2)CC1 (stereo unspecified) | -0.592% (inactive) | 
COc1ccc2nc(Nc3nc(-c4cc5ccccc5oc4=O)cs3)sc2c1 | 1.54% (inactive) | 
CS(=O)(=O)N(CC(=O)N/N=C/c1ccccn1)c1ccc(Oc2ccccc2)cc1 | -10% (inactive) | 
O=C(Nc1ccc(Br)cn1)c1ccc([N+](=O)[O-])o1 | -5% (inactive) | 
CCc1cc2c(=O)c(-c3nc4ccccc4n3C)c(CCCC(=O)O)oc2cc1OC(=O)C(C)(C)C | -5.27% (inactive) | 
C=CCn1c2ccccc2c2nnc(SCc3[nH]c(=O)[nH]c3C(=O)CCCCC(=O)OCC)nc21 |  | 10 µM (active)
C/C(Cl)=C\Cn1c(Nc2cccc(C)c2)nc2c1c(=O)n(C)c(=O)n2C |  | 20 µM (active)
COc1ccc(Cl)cc1N(CC(=O)N1CCCCC1)S(C)(=O)=O | -4.02% (inactive) | 
COCCCN1C(=O)C(=O)/C(=C(/O)c2ccc3c(c2)CC(C)O3)C1c1cccnc1 (stereo unspecified) |  | 39.8 µM (active)
CONc1nc2nonc2nc1NOC | -2.85% (inactive) | 
Cc1ccccc1CC1(CO)CCCN(Cc2ccc3c(c2)OCCO3)C1 (stereo unspecified) | 9.96% (inactive) | 
Cn1cnc([N+](=O)[O-])c1Nc1ccccc1O | 2.48% (inactive) | 

Structure (SMILES) | activity, negative = inhibition | Potency
CCOC(=O)c1ccc(NC(=O)C2CC(=O)Nc3nc4ccccc4n32)cc1 (stereo unspecified) | 12.3% (inactive) | 
C=CCn1c(-c2ccccc2OCC)n[nH]c1=S | -15% (inactive) | 
Cc1ccc(NCc2n[nH]c(=S)n2-c2ccccc2)cc1Cl | -12.3% (inactive) | 
COc1cc(/C=C/C2=CC(C)(C)NC(=S)N2)cc(OC)c1OC |  | 3.98 µM (active)
O=C1/C(=C\Nc2ccccc2)CCN1c1ncccn1 |  | 20 µM (active)
COc1cc(/C=C2/C(=O)ON=C2C)ccc1OCc1ccccc1F | 4.25% (inactive) | 
CCOC(=O)c1ccc(NC(=S)Nc2cc(C)cc(C)n2)cc1 | 8.93% (inactive) | 
Cc1ccc(NC(=O)c2oc(=O)c3ccccc3c2-c2ccccc2)c(C)c1 | -15.4% (inactive) | 
Cc1ccc(S(=O)(=O)N2CCC(C(=O)N[C@@H](C)C(=O)NCCc3ccccc3)CC2)cc1 | -10.6% (inactive) | 
CCOC(=O)C1CCCN(C(=O)c2cccc(S(=O)(=O)N3CCOCC3)c2)C1 (stereo unspecified) | -5.73% (inactive) | 
O=CN1CCN(C2CC(=O)N(c3ccc4c(c3)OCO4)C2=O)CC1 (stereo unspecified) |  | 12.6 µM (active)
Cc1ccc(C(=O)N2CCCC(c3ccccc3)=N2)cc1 | -7.82% (inactive) | 
Cc1ccc(CNC(=O)CCCNC(=O)c2ccc(Cl)cc2)n1C |  | 28.2 µM (active)
O=C(NCc1ccc(Cl)cc1)c1cc(=O)nc2sc(-c3ccccc3)nn12 |  | 5.01 µM (active)
COc1cc(C)c(Cl)cc1S(=O)(=O)n1ccnc1 | 3.9% (inactive) | 
Fc1cc(F)c2nc(N3CCOCC3)sc2c1 | 7.48% (inactive) | 
C=CCOc1c(CNn2cn[nH]c2=S)cccc1OC | 4.16% (inactive) | 
O=c1oc(/C=C/c2ccccc2)nc2ccccc12 | 5.64% (inactive) | 
Cc1ccc(C2CC2C(=O)NN)cc1 (stereo unspecified) |  | 14.1 µM (active)
Cc1cc(-c2nnc(CCC(=O)NC(c3ccccc3)c3ccccc3)o2)no1 | -6.35% (inactive) | 
CCCn1c(SCC(N)=O)nnc1C(C)C | 8.66% (inactive) | 
COc1cc(CC(=O)N/N=C/c2ccccc2)c([N+](=O)[O-])cc1OC | -4.67% (inactive) | 
COc1c(C(C)C)oc2cc3oc(=O)ccc3cc12 | -1.48% (inactive) | 
COc1ccc(CC(=O)NCc2nnc(SCC(=O)Nc3ncc(C)s3)n2C)cc1 | 23.4% (inactive) | 

Structure (SMILES) | activity, negative = inhibition | Potency
O=C(Nc1ccccc1-c1ccccc1)c1cccs1 | -9.88% (inactive) | 
CS(=O)(=O)N1CCN(C(=O)Cc2ccccc2)CC1 |  | 8.91 µM (active)
Cc1[nH]c2ccccc2c1C(=O)COC(=O)C(C)C | -0.515% (inactive) | 
O=c1[nH]c(=S)[nH]c2[nH]c(=S)[nH]c12 |  | 10 µM (active)
CCN(CC)Cc1nc2sc(C)c(C)c2c(=O)[nH]1 | -1.29% (inactive) | 
COc1ccc(NC(=O)c2ccccc2[N+](=O)[O-])cc1OC | 9.06% (inactive) | 
Cc1nn(CC#N)c(=O)n1N(C)c1ncc(C(F)(F)F)cc1Cl | 0.785% (inactive) | 
O=C(Nc1ccc(S(=O)(=O)Nc2ncccn2)cc1)c1cncc(Br)c1 | 15.6% (inactive) | 
Cc1ccc(C(NC(=O)N2CCCC2)C(Cl)(Cl)Cl)cc1F (stereo unspecified) | 8.02% (inactive) | 
O=[N+]([O-])c1ccc2c(c1)C(N1CCOCC1)/C(=C/C1(O)CCCCC1)O2 (stereo unspecified) |  | 10 µM (active)
Nc1c(C(=O)O)cnn1-c1ccccc1 | -1.91% (inactive) | 
NS(=O)(=O)c1ccc(CCNC(=O)c2ccc([N+](=O)[O-])cc2[N+](=O)[O-])cc1 | 8.99% (inactive) | 
COc1cc(CNC2CCCC2)c(Br)cc1OCc1ccccc1 | 4.19% (inactive) | 
CC(=O)c1ccc(NC(=O)N[C@@H](Cc2ccccc2)C(=O)O)cc1 | 5% (inactive) | 
CC(C)OCCCNC(=O)c1ccc(C2SCC(=O)N2Cc2ccco2)cc1 (stereo unspecified) |  | 10 µM (active)
O=C(Cn1nnc2ccccc2c1=O)NCc1ccc(Cl)cc1 | 0.87% (inactive) | 
CC1=NN(C(=O)CCCc2ccccc2)C(O)(C(F)(F)F)C1 (stereo unspecified) | 0.404% (inactive) | 
CCOCCCNC(=O)c1c[nH]c2cc(C)ccc2c1=O | -4.04% (inactive) | 
Cc1onc(-c2c(Cl)cccc2Cl)c1C(=O)c1c[nH]c(C(=O)NC2CC2)c1 | 2.22% (inactive) | 
O=C(NNC1=C(C(=O)C(F)(F)F)CCC1)c1ccncc1 | -7.96% (inactive) | 
O=C(C1CCN(S(=O)(=O)c2ccc(Br)s2)CC1)N1CCN(C2CCCCC2)CC1 | -12.8% (inactive) | 
COC(=O)CN(C(=S)Nc1ccc(Cl)cc1)C1CC(=O)N(c2ccc(OC)cc2)C1=O (stereo unspecified) | 14.5% (inactive) | 
COc1cccc(-n2c(SCC(=O)NC3CCCCC3)nc3n[nH]c(C)c3c2=N)c1 |  | 20 µM (active)
COC(=O)c1sccc1NC(=O)CCC1CCCC1 | -11.2% (inactive) | 

Structure (SMILES) | activity, negative = inhibition | Potency
O=C1N/C(=N\N=C\c2ccco2)SC1Cc1ccc(F)cc1 (stereo unspecified) | -15.7% (inactive) | 
CC(C)CCN1CCN(Cc2ccc(C(F)(F)F)cc2)CC1CCO (stereo unspecified) | 0.124% (inactive) | 
Cc1c(C(=O)NCc2ccccc2)cnn1-c1ccccc1 | -13.2% (inactive) | 
N/C(=N\S(=O)(=O)c1ccc(Cl)cc1)N1CCOCC1 | -1.23% (inactive) | 
O=C(Nc1nc(-c2ccncc2)cs1)C1COc2ccccc2O1 (stereo unspecified) |  | 3.55 µM (active)
Oc1ccccc1/C=N/n1c(-c2cccs2)n[nH]c1=S |  | 15.8 µM (active)
Cc1ccc(C(=O)NC(=S)Nc2ccccc2C)cc1 | -1.81% (inactive) | 
COc1ccccc1NC(=O)C1=C(C)NC(=O)NC1c1ccc(C)s1 (stereo unspecified) | 0.535% (inactive) | 
C/C=C/c1ccc(OCCOc2ccc(C=O)cc2OC)c(OC)c1 | 1.06% (inactive) | 
CCN(CC(=O)NC(=O)NCc1ccccc1)Cc1nc2ccccc2c(=O)[nH]1 | -9.25% (inactive) | 
CC1CCCCC1NC(=O)COC(=O)Cc1ccc(Br)cc1 (stereo unspecified) | -8.2% (inactive) | 
C/C(=C\c1ccco1)CN1CCC(N2CCC(C(=O)N3CCOCC3)CC2)CC1 | -2.56% (inactive) | 
CCC(C)(C)NC(=O)CN(C(=O)C(=O)Nc1ccc2c(c1)OCCO2)C(C)(C)CC | 1.57% (inactive) | 
O=C(Nc1ccc(Cl)cc1)/C(=C1\CCCN1)[N+](=O)[O-] | 7.93% (inactive) | 
O=C(CCc1ccccc1)Nc1nn[nH]n1 | -3.34% (inactive) | 
Cc1ccc(-c2noc(CN3CCN(Cc4ccccc4)CC3)n2)cc1 |  | 28.2 µM (active)
Fc1cccc2ncnc(OCc3ccccc3)c12 | -1.42% (inactive) | 
CC1=C/C(=N\S(=O)(=O)c2ccccc2)C(C(C)C)=CC1=O | -11.8% (inactive) | 
C/C(=N/NC(=O)CSc1ccccn1)c1ccc([N+](=O)[O-])cc1 |  | 20 µM (active)
NC(=O)C1CCN(C(=O)COc2cccc3cccnc23)CC1 | 5.03% (inactive) | 
Cn1nc(C(C)(C)C)c(NC(=O)c2sccc2Cl)c1C(C)(C)C | 9.72% (inactive) | 
O=C(Nc1cccc(OCC(=O)N2CCOCC2)c1)C1CCCCC1 | 4.85% (inactive) | 
COc1ccc(/C=C(\C#N)C(=O)ONC2=NCCCCC2)cc1 |  | 35.5 µM (active)
CC(=O)c1ccc(NC(=S)N(Cc2ccccc2)C(C)C2CC2)cc1 (stereo unspecified) | -15.7% (inactive) | 

Structure (SMILES) | activity, negative = inhibition | Potency
CC(C)N(C)C(=O)CCc1nnc(CCc2c[nH]c3ccccc23)o1 | 4.17% (inactive) | 
COc1ccc(CCNC(=O)CSc2nnc3ccc(-c4ccncc4)nn23)cc1 | 7.74% (inactive) | 
O=C(N1CCCCC1)N1CCN(C(=O)N2CCCCC2)CC1 | -13.2% (inactive) | 
C/C(=N\NC(=O)c1cccnc1)c1ccc(-n2ccnc2)cc1 | 8.66% (inactive) | 
CCOC(=O)CCNC(=O)N1CCCC(C(=O)c2ccccc2SC)C1 (stereo unspecified) | 5.76% (inactive) | 
CC(C)C(C)(C#N)NC(=O)CSc1nc2scc(-c3ccccc3)c2c(=O)[nH]1 (stereo unspecified) |  | 11.2 µM (active)
CCC(=O)Nc1sc(C(=O)Nc2ccccc2)c(C)c1C(=O)OC | 1.12% (inactive) | 
COc1ccc(OCc2cn3c(C)cc(C)nc3n2)cc1 | 1.75% (inactive) | 
CS(=O)(=O)N(Cc1ccccc1Cl)c1ccc(C(=O)NCc2cccnc2)cc1 | -5.16% (inactive) | 
O=C(NC(=S)Nc1cccc2c(O)cccc12)c1cccc(Br)c1 |  | 3.16 µM (active)
CCOC(=O)c1c(NC(=S)NC(=O)/C=C/c2cccs2)sc(C)c1C | 3.03% (inactive) | 
COc1ccccc1OCCC(=O)OCC(=O)NCc1ccccc1 | -5.5% (inactive) | 
CCC(C(=O)NCc1ccc(OC)cc1)n1nc(C)n2c(cc3occc32)c1=O (stereo unspecified) | -10.2% (inactive) | 
CCC(=O)Nc1cccc(NC(=O)CSc2nnnn2C2CCCC2)c1 |  | 12.6 µM (active)
c1ccc2c(CSCc3nc4ccccc4[nH]3)cccc2c1 | 10.2% (inactive) | 
O=C(NCc1ccccc1Cl)c1csc2c1CCCCC2 | 5.35% (inactive) | 
N#Cc1ccc(-c2nc3cc(C#N)c(C#N)cc3nc2-c2ccccc2)cc1C#N | 23.4% (inactive) | 
COc1ccccc1CSc1ncc(-c2ccc([N+](=O)[O-])cc2)[nH]1 |  | 28.2 µM (active)
Cc1ccccc1N/N=C/c1ccc(N2CCOCC2)cc1 |  | 8.91 µM (active)
COc1ccc(NC(=O)N2CCC(Cc3ccccc3)CC2)cc1 | -13.4% (inactive) | 
